According to the supplement of paper PMC11732987, “Enantioselective OTUD7B fragment discovery through chemoproteomics screening and high-throughput optimisation” (Communications Chemistry, 2025):
Values without a mark were called inactive.

Legend:
Experiment in all cases: log2 ratio of Biotin-Ahx-Ub-VS probe labelling (fragment/DMSO); higher = less target engagement (more negative = stronger competition), active = hit call of the paper (q ≤ 0.05, log2 ratio ≤ -1)
Details in all cases: compound concentration: 200 uM; treatment time: 3 h
OTUD6B = biological target: T1, OTUD6B (UniProt Q8N6M0)
T1 sequence (whole entry): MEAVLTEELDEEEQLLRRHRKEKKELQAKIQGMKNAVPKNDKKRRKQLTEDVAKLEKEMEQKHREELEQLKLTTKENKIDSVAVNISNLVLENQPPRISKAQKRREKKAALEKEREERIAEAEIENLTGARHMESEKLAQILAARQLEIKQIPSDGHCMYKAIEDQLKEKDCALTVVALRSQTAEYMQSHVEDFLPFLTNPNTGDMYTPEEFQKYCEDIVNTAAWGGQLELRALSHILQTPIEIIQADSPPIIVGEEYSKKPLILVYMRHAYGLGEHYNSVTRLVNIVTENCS
Procedure, shortened: (§1)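 HEK293T lysate (495 µg per sample, in Tris/CHAPS/IGEPAL buffer with protease inhibitors) was exposed in triplicate for 3 h to fragment at 200 µM or to vehicle, then to Biotin-Ahx-Ub-VS at 0.5 µM final for 1 h. Labelled DUBs were enriched on NeutrAvidin, digested with LysC and trypsin, and analysed by diaPASEF LC-MS/MS. Spectronaut label-free quantities were normalised to the global median, and values are average log2 ratios of fragment over vehicle from an unpaired t-test. Only proteins with ≥2 unique peptides were used.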

OTUD7B = biological target: T2, OTUD7B (UniProt Q6GQQ9)
T2 sequence (whole entry): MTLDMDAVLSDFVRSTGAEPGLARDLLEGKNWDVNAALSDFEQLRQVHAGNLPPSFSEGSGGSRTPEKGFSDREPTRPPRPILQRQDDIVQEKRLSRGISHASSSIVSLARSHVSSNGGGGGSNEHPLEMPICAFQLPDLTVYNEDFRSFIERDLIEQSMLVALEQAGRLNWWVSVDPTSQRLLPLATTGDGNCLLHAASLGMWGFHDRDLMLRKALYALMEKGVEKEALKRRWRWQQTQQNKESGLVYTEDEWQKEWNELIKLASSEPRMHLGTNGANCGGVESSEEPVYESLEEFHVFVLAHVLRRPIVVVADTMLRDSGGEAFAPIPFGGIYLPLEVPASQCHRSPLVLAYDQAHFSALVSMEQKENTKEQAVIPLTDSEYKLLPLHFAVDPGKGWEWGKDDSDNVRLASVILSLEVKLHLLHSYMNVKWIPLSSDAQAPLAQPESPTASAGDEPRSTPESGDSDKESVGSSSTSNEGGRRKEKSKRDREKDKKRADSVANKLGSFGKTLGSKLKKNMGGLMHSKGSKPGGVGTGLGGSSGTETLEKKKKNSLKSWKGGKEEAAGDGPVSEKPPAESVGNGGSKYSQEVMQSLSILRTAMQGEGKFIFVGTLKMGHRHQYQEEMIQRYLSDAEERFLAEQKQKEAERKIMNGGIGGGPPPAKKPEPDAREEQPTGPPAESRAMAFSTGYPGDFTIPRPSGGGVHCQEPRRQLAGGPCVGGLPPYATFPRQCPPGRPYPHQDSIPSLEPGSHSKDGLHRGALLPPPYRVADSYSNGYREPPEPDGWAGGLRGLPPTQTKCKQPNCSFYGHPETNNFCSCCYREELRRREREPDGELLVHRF
Procedure, shortened: as §1

PRPF8 = PRPF8 (UniProt Q6P2Q9)
Procedure, shortened: as §1

PSMD7 = biological target: T3, PSMD7 (UniProt P51665)
T3 sequence (whole entry): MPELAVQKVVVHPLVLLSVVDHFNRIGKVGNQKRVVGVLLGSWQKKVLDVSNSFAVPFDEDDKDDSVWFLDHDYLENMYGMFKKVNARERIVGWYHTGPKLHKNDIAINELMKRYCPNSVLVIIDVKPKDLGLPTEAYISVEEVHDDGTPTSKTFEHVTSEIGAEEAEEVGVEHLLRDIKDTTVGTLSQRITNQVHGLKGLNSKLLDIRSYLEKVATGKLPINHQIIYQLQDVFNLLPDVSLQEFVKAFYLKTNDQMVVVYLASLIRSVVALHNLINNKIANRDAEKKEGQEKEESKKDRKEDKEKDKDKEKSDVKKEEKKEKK
Procedure, shortened: as §1

UCHL1 = UCHL1 (UniProt P09936)
Chain of UCHL1 (P09936 whole entry, looked up): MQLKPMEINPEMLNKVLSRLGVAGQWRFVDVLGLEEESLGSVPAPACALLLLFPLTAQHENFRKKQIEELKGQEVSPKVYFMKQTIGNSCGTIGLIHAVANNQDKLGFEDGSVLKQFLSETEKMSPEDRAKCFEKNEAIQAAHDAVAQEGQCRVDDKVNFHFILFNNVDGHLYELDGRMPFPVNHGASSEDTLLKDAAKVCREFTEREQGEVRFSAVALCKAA
Procedure, shortened: as §1

UCHL3 = biological target: T4, UCHL3 (UniProt P15374)
T4 sequence (whole entry): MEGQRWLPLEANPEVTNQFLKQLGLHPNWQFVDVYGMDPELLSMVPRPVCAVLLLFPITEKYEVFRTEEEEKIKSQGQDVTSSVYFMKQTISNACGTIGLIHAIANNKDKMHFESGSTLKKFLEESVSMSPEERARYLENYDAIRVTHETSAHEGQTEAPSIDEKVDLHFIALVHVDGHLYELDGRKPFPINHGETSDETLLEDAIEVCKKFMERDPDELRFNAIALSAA
Procedure, shortened: as §1

UCHL5 = biological target: T5, UCHL5 (UniProt Q9Y5K5)
T5 sequence (whole entry): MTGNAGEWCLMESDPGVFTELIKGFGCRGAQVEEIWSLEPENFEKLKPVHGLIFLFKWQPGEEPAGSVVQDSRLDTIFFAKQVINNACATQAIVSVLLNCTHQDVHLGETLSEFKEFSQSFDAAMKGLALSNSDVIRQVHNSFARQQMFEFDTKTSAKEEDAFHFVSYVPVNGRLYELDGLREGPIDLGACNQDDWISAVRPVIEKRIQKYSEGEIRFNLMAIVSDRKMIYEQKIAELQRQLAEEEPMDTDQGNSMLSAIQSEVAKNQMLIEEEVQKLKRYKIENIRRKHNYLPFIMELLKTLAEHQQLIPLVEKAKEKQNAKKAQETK
Procedure, shortened: as §1

USP10 = USP10 (UniProt Q14694)
Chain of USP10 (Q14694 whole entry): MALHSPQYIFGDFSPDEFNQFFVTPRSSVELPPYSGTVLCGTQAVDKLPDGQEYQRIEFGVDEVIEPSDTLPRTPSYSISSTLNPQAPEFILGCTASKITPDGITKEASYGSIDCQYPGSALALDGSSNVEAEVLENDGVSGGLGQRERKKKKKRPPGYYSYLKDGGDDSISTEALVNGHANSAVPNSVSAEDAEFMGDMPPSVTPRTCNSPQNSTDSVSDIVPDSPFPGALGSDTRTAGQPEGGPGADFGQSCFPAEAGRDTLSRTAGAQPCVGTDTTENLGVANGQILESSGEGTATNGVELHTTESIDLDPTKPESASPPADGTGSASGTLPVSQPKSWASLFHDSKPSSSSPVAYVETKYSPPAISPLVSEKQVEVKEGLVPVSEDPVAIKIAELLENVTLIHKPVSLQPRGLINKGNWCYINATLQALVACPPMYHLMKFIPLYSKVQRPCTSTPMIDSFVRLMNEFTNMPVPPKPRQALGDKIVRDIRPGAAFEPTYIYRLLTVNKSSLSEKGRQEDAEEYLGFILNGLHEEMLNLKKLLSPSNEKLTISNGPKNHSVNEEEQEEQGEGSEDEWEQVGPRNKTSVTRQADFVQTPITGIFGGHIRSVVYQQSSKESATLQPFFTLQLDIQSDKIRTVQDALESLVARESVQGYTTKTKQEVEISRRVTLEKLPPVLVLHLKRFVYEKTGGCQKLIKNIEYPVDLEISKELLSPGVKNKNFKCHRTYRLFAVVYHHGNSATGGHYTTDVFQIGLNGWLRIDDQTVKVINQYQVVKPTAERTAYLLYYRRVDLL
Procedure, shortened: as §1

USP15 = biological target: T6, USP15 (UniProt Q9Y4E8)
T6 sequence (whole entry): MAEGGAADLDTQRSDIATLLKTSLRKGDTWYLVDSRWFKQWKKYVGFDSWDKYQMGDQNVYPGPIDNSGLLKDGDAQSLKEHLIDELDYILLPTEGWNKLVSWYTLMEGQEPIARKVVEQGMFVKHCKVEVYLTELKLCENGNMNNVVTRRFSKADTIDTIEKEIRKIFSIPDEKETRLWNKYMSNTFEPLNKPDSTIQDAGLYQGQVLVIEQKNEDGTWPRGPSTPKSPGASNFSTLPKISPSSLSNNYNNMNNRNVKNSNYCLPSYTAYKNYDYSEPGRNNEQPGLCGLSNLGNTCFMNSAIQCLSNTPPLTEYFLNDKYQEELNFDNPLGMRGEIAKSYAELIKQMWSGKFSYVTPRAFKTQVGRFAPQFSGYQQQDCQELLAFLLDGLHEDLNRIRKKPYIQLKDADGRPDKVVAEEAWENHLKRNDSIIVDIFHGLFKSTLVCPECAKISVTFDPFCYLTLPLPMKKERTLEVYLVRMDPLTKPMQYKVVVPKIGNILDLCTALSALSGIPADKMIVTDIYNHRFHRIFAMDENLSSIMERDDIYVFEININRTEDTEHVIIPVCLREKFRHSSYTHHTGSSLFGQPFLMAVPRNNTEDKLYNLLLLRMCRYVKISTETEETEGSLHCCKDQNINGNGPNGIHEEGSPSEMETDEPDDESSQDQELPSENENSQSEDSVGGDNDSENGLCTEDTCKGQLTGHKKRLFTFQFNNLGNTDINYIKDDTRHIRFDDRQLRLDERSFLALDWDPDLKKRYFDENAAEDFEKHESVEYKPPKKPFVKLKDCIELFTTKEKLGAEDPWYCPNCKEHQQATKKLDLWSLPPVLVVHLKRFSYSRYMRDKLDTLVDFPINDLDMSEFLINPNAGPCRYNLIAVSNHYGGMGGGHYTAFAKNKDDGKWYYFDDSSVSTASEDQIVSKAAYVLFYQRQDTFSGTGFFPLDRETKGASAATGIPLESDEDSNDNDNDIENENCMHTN
Procedure, shortened: as §1

USP16 = USP16 (UniProt Q9Y5T5)
Chain of USP16 (Q9Y5T5 whole entry, looked up): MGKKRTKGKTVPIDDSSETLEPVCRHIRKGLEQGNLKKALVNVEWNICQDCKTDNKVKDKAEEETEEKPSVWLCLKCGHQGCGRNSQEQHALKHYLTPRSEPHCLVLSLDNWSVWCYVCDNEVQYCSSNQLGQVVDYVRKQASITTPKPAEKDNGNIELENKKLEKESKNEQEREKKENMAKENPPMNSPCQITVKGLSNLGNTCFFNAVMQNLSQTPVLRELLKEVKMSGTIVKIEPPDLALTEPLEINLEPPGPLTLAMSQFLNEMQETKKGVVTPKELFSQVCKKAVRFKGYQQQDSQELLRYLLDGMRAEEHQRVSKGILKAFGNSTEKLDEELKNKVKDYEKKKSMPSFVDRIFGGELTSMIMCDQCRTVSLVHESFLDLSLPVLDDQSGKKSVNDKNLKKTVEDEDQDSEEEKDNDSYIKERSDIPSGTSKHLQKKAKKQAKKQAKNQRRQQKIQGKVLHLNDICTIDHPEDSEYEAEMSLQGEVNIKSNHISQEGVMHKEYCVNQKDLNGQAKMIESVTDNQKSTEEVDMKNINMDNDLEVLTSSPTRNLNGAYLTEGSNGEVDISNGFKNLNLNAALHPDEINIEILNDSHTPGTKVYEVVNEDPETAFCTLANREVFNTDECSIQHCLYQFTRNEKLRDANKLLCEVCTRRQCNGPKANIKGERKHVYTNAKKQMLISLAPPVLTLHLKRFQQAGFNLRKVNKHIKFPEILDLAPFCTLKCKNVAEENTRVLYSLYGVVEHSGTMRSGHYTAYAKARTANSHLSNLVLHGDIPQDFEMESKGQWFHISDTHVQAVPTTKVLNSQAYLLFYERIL
Procedure, shortened: as §1

## Cc1ccc(CN(CCO)C(=O)CCl)cc1
OTUD6B
  log2 ratio of Biotin-Ahx-Ub-VS probe labelling: -0.389
OTUD7B
  log2 ratio of Biotin-Ahx-Ub-VS probe labelling: -1.14 (active)
PRPF8
  log2 ratio of Biotin-Ahx-Ub-VS probe labelling: 0.0652
PSMD7
  log2 ratio of Biotin-Ahx-Ub-VS probe labelling: -0.47
UCHL1
  log2 ratio of Biotin-Ahx-Ub-VS probe labelling: -1.56 (active)
UCHL3
  log2 ratio of Biotin-Ahx-Ub-VS probe labelling: 0.0861
UCHL5
  log2 ratio of Biotin-Ahx-Ub-VS probe labelling: -0.52
USP10
  log2 ratio of Biotin-Ahx-Ub-VS probe labelling: -0.0725
USP15
  log2 ratio of Biotin-Ahx-Ub-VS probe labelling: -0.384
USP16
  log2 ratio of Biotin-Ahx-Ub-VS probe labelling: 0.361
